# Active and inactive are the calls of the source. The calls were made as follows: active = hit-call score of the fitted dose curve at least 0.9, where 1 is the maximum; inactive = score below 0.9.
# Assay: CCTE_Shafer_MEA_acute_burst_percentage_std: CCTE's Neural Acute Assay for Standard Deviation of Burst Percentage, Shafer Lab (AID 2284018);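 also: fitted in the negative direction so actives lower burst percentage SD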
# Procedure: CCTE_Shafer_MEA_acute assay is conducted using Axion Biosystems 48 well microelectrode array (MEA) plates and Maestro recording system. Each well of the MEA plate contains a grid of 16 microelectrodes embedded in the culture surface. Electrically active cells, such as neurons, can be cultured over the electrodes, and electrical activity in these cells can be recorded extracellularly. The spontaneous firing of neurons is captured from each electrode on a microsecond timescale providing both temporally and spatially precise data. […] The CCTE_Shafer_MEA_acute assay uses primary cultures of rat cortical neurons. As these cultures mature over time, neural networks develop functional activity and form cohesive networks in which electrical activity can be highly coordinated. Baseline 40-minute recordings are made on days post-plating 13 or 15, followed by a secondary 40-minute recording after chemical exposure.CCTE_Shafer_MEA_acute_burst_percentage_std is a component of the CCTE_Shafer_MEA_acute assay. It measures the percentage of spikes (action potential firing) in a single-electrode burst (temporally-clustered groups of spikes) as the number of spikes in bursts divided by the total number of spikes during a recording in a microelectrode array (MEA) using Axion Biosystems Maestro 768 channel amplifier with the AxIS adaptive spike detector. The standard deviation of the burst percentages across electrodes is calculated to report a well-level value. The recordings before and after chemical treatment are used to calculate a percent change in the standard deviation of the burst percentage in each well.Data from the assay component CCTE_Shafer_MEA_acute_burst_percentage_std was analyzed into 1 assay endpoint. This assay endpoint, CCTE_Shafer_MEA_acute_burst_percentage_std, was analyzed in the negative analysis fitting direction relative to DMSO as the negative control and baseline of activity. Using a type of functional reporter, gain or loss-of-signal activity can be used to understand electrical activity.
# Spontaneous activity in the cortical cultures was recorded using an Axion Biosystems Maestro 768 channel amplifier and Axion Integrated Studios (AxIS) v1.8 (or later) software. The amplifier recorded from all channels simultaneously (gain = 1200 x; sampling rate = 12.5 kHz/channel): raw signals were filtered with a Butterworth band-pass filter (300-5000 Hz), which filters out slower local field potentials leaving only fast potentials, i.e., "spikes", arising from extracellular currents associated with action potentials (Pine 2006; Wheeler and Nam 2011). On-line spike detection of filtered signals was conducted with the AxIS adaptive spike detector, using a threshold of 8x the root mean squared (rms) noise on each channel. Any electrodes with rms noise levels greater than 5 uV were grounded (e.g., no data were recorded). Once grounded, an electrode was grounded for the duration of the experiment. All recordings were conducted at 37 C. Wells were deemed usable if on the day of the exposure >/= 10 electrodes were active (defined as >/= 5 spikes/min). On DIV 13 or 15, a minimum of three wells from one cortical culture preparation were treated with each compound (0.03-40 uM). Prior to recording baseline activity, each mwMEA plate was placed in the Maestro at 37 C and allowed to sit for 20 min while firing rates stabilized. Baseline activity (40 min) was recorded before the addition of each compound. An additional 40 min of spontaneous activity was recorded in the presence of each compound. Changes in network parameters relative to baseline were assessed following compound treatment.
SMILES,outcome,AC50
O=C(O)CN(CC(=O)O)CC(=O)O,inactive,
CC(C)COC(=O)CCCCC(=O)OCC(C)C,inactive,
CN(C)C(=O)NC1(c2ccccc2)CCN(CCC[C@]2(c3ccc(Cl)c(Cl)c3)CCCN(C(=O)c3ccccc3)C2)CC1,,1.83 µM (active)
c1ccc2occc2c1,inactive,
COC(=O)[C@H]1[C@H]2C[C@@H]3c4[nH]c5cc(OC)ccc5c4CCN3C[C@H]2C[C@@H](OC(=O)c2cc(OC)c(OC)c(OC)c2)[C@@H]1OC,inactive,
O=C(N[C@@H](c1ccccc1)[C@@H]1CCCCN1)c1cccc(C(F)(F)F)c1Cl,inactive,
CN(C)C(=O)NC1(c2ccccc2)CCN(CC[C@@]2(c3ccc(F)c(F)c3)CN(C(=O)c3ccccc3)CCO2)CC1,inactive,
CC(C)NCC(O)c1ccc(O)c(O)c1 (stereo not drawn),inactive,
Cc1cc(Cc2ccc(N)c(C)c2)ccc1N,inactive,
Cc1c(C)c2c(c(C)c1O)CCC(C)(COc1ccc(CC3SC(=O)NC3=O)cc1)O2 (stereo not drawn),,33.1 µM (active)
OCC(CO)n1cnc(-c2ccc(F)cc2)c1-c1ccnc(Oc2ccccc2)n1,inactive,
CCCCC(CC)COP(=O)(OCC(CC)CCCC)OCC(CC)CCCC (stereo not drawn),inactive,
Cc1ccc(C(C)(C)C)c(O)c1,inactive,
O=C1OC(c2ccc(O)cc2)(c2ccc(O)cc2)c2ccccc21,inactive,
CN(C)CCCN1c2ccccc2Sc2ccc(Cl)cc21,,31.6 µM (active)
Cc1ccc(-c2cc(C(F)(F)F)nn2-c2ccc(S(N)(=O)=O)cc2)cc1,inactive,
Nc1nc(=S)c2[nH]cnc2[nH]1,inactive,
NC(=Nc1ccccc1)Nc1ccccc1,inactive,
CSc1ccc(Oc2ccc(S(N)(=O)=O)cc2CN(C)C)cc1C,,32.1 µM (active)
C/C=C/c1ccc(OC)cc1,inactive,
CCN(CC)CCOc1ccc(C(=C(Cl)c2ccccc2)c2ccccc2)cc1,,29.1 µM (active)
CC(N)=O,inactive,
CCc1cc(C2=C(C(=O)O)N(c3ccccc3C(F)(F)F)S(=O)(=O)c3ccccc32)cc2c1OCO2,inactive,
Cc1cc(SC2=C(O)C[C@@](CCc3ccc(N)cc3)(C(C)C)OC2=O)c(C(C)(C)C)cc1CO,inactive,
CCCC(=O)O,inactive,
CC1=C(C)S(=O)(=O)CCS1(=O)=O,inactive,
COc1ccc(OC(F)(F)F)cc1CN[C@H]1CCCN[C@H]1c1ccccc1,,4.15 µM (active)
Oc1ccc(O)cc1,inactive,
